D2 PAM-1: positively modulates the human D2 dopamine receptor allosterically; P14416; HEK293 T-REx D2, calcium flux, EC20 dopamine potentiation; potentiation, % at 10 µM; 340,000 tested, 0.34% active; AID 485347;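 active = potentiation over 3 SD above the plate norm, cut at about 30% in these data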; also: 0% is about no effect
Target sequence (P14416 whole entry, looked up): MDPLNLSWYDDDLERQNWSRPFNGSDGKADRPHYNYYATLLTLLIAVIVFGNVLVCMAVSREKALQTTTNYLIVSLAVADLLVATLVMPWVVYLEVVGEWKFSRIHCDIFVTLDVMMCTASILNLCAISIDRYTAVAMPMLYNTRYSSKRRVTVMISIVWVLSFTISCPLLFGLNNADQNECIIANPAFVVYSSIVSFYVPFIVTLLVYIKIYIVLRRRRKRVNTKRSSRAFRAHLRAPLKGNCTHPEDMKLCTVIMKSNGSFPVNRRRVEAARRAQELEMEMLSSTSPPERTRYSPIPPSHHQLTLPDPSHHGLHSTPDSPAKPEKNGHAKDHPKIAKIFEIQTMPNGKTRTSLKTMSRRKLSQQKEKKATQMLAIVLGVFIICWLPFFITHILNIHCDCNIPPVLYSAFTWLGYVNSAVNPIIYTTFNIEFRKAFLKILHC
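Potentiation of an EC20 dopamine calcium response is measured in a force-coupled, tetracycline-inducible Hek293 Trex D2 line. Compound-only kinetic reads over 180 s flag agonists before dopamine addition.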
D2 ag-1: activates the human D2 dopamine receptor | 360,000 tested, 0.084% active | AID 624465 | activation, % (no concentration beside the values) | P14416 | DiscoveRx PathHunter D2 beta-arrestin, luminescence, 90 min; 100% = 57 uM dopamine signal; in the data active = activation above about 40%
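DiscoveRx PathHunter D2 beta-arrestin cells (2,100/well) attached overnight, then compound-stimulated 90 min at 37 C in HBSS/10 mM HEPES/0.1% Tween-20 buffer; beta-galactosidase complementation read by luminescence after 1 h at ambient temperature. Dopamine 57 uM final (EC100) as control.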
D2 antag: antagonists of human D2 dopamine receptor. P14416. HEK293 TREx D2 cells, calcium flux, dopamine EC80. inhibition, % at 10 µM. 340,000 tested, 2% active. AID 485344; in the data active = inhibition above about 30%; inactive = below that, where a call was filed; also: 0% is about no effect
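Dopamine at EC80 is the agonist stimulus; test compounds precede it by 180 s. Calcium flux read kinetically in a force-coupled, inducible HEK293 T-REx D2 cell line.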
D2 ag-2: activates the human D2 dopamine receptor; activation, % at 2 µM; 340,000 tested, 0.53% active; P14416; HEK293 T-REx D2 cells, calcium flux agonist mode;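 active = activation over 3 SD above normal in the single-dose calcium agonist read, cut at about 30% in these data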; also: 0% is about no effect
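HEK293 Trex D2 cells, tetracycline-induced, o/n 30 C 5% CO2; no-wash Ca dye, RT 30–90 min; 10-cycle baseline, 23 nl cpd added, kinetic Ca read 180 s; agonist hits = positive Ca response.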
D2 PAM-2: potentiates the human D2 dopamine receptor allosterically. 360,000 tested, 0.23% active. P14416. DiscoveRx D2 beta-arrestin cells, luminescence, 90 min; 100% = 57 uM dopamine signal. potentiation, % (no concentration beside the values); in the data active = potentiation above about 50%
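PathHunter D2 cells, attached overnight at 37 deg C, received compound in DMSO plus dopamine at EC20 (50 nM final) for 90 min at 37 deg C. Beta-arrestin recruitment was read as luminescence after 1 h with detection reagent at ambient temperature.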
Numbers without * were called inactive; / = not tested or not shown. In the library only some 2.4% were active in any assay of this set; here they are far more common.

SMILES | D2 PAM-1 | D2 ag-1 | D2 antag | D2 ag-2 | D2 PAM-2
COc1ccc(C(C(=O)NCC2CCCO2)N(C(=O)CNC(=O)c2cccs2)c2ccc(C(C)=O)cc2)cc1OC (stereo unspecified) | -2 | 1 | -6 | -1 | -3
CN(C)S(=O)(=O)c1ccc(NC(=O)CN2CCC(Cc3ccccc3)CC2)cc1 | -6 | -2 | -1 | 2 | -3
O=C1CCC(C(=O)OC(C(=O)Nc2cc(Cl)cc(Cl)c2)c2ccccc2)=NN1 (stereo unspecified) | 0 | -2 | 33* | 0 | 5
COc1ccc(N(CCC(=O)O)S(=O)(=O)c2ccc(C)c(C)c2)cc1 | -6 | 0 | 5 | 0 | -3
COC(=O)c1ccc(NC(=O)CC2C(=O)N(c3cccc(OC)c3)C(=O)N2Cc2ccco2)cc1 (stereo unspecified) | -1 | / | / | 0 | /
CC1(c2ccc(Cl)cc2)NC(=O)N(CC(=O)N2CCN(C(=O)c3cccs3)CC2)C1=O (stereo unspecified) | / | -4 | / | / | -9
O=C1C=C(c2ccccc2)CC(c2cccs2)C1n1cnc([N+](=O)[O-])c1 (stereo unspecified) | 13 | 1 | -25 | -1 | 21
CN(CCNC(=O)CCCOc1cc(=O)n(C)c2ccccc12)Cc1ccccc1 | / | -4 | 47* | 0 | -8
O=C(C(=Cc1ccccc1)CN1CCCCC1)c1ccccc1 | / | -6 | / | / | -23
COc1cccc(C(=O)c2ncc(C(F)(F)F)cc2Cl)c1 | 36* | 1 | -6 | -1 | -2
COc1ccc(CNC(=O)c2cc(C)nc3c2c(C)nn3-c2cccc(Cl)c2C)cc1 | -2 | / | / | -2 | /
Cc1cc(C)cc(NC(=O)Cn2c(C(F)(F)F)nc3ccccc32)c1 | -9 | / | / | / | /
OCCCN1CCN(CCCOc2ccccc2-c2ccccc2)CC1 | -29 | -5 | 53* | 0 | -33
CCN1CCN(C(=O)CS(=O)Cc2nc(-c3ccc(OC)cc3)oc2C)CC1 (stereo unspecified) | -14 | -5 | 40* | 0 | -4
CCC(C)C(NC(N)=O)C(=O)NC1CCC(C)CC1 (stereo unspecified) | 14 | / | 33* | 2 | /
COc1cc(OC)c(CNC2CCCCCC2)cc1Br | -2 | -6 | 49* | -1 | -13
Cc1cc(C(=O)OCC(=O)NCCc2ccc(S(N)(=O)=O)cc2)c2ccccc2n1 | 0 | -2 | 38* | 0 | -4
CC(CCN1CCOCC1)c1ccccc1 (stereo unspecified) | 1 | -2 | 1 | 0 | -2
O=C(NCCCN1CCCCC1)c1ccc(CS(=O)c2ccc(F)cc2)o1 (stereo unspecified) | -4 | -2 | 32* | 1 | -4
CCOc1ccccc1CNC(=O)CCCN1C(=O)COc2ccc(C)cc21 | 20 | / | / | -1 | /
CCN(CC)c1ccc2cc(C(=O)Nc3ccccn3)c(=O)oc2c1 | 5 | 0 | 2 | 39* | 0
CN(O)/C=C1\C(=O)Nc2ccccc21 | 13 | 8 | -2 | 1 | 131*
N/C(=N\OC(=O)c1ccc(Cl)cc1[N+](=O)[O-])c1ccccn1 | 9 | 63* | 0 | 0 | 7
CCCSc1nc(-c2ccccc2)[nH]c1S(=O)(=O)c1ccc(C)cc1 | -30 | / | / | / | /
COc1ccc(Cc2nnc(SCC(=O)c3ccccc3)o2)cc1 | -2 | -4 | 8 | 1 | -3
SMILES | D2 PAM-1 | D2 ag-1 | D2 antag | D2 ag-2 | D2 PAM-2
CCCCNC(=O)c1ccc2c(c1)N(C)C(=O)c1ccccc1S2 | -9 | 1 | -27 | -1 | -13
COc1ccccc1NC(=O)Nc1ccc(-n2ccc(C(F)(F)F)n2)cc1 | -14 | 1 | 71* | 1 | -14
O=C(O)CCC(=O)NNC(=O)CCC(=O)Nc1ccccc1 | -5 | -1 | 40* | 0 | -3
Cc1nc(NC(=O)CN2CCCCC2)sc1C(=O)N(C)C | 3 | -1 | 7 | 0 | -1
O=C(c1ccccc1)c1c2c(cc3sc4ccccc4[n+]13)-c1cccc3cccc-2c13 | -21 | 5 | 44* | 60* | 8
COc1ccccc1/C=C1\SC(=S)N(CCC(=O)Nc2nnc(C)s2)C1=O | -6 | 1 | 31* | 1 | -7
C=C(C)Cn1c(SCC(=O)O)nnc1-c1ccccc1 | 5 | 1 | -6 | -1 | -1
Cc1sc(NC(=O)CCC(=O)O)c(C(N)=O)c1-c1ccccc1 | 4 | 0 | 47* | 0 | 15
Cc1cccc(C)c1NC(=O)C(=O)NCCCN1CCOCC1 | / | -6 | / | / | 18
Cc1ccc(/C=N/NC(=O)c2cccs2)cc1[N+](=O)[O-] | -1 | -1 | 35* | -1 | -14
N#Cc1sc2nc(C3CC3)cc(-c3ccccc3)c2c1N | 8 | -3 | 1 | -1 | -17
CCCCn1c(N)c(N(CC(C)C)C(=O)C2CC(=O)N(c3ccc4c(c3)OCCO4)C2)c(=O)[nH]c1=O (stereo unspecified) | -4 | -7 | 39* | 0 | -6
CC(C)CCn1c(=O)c2ccccc2n2c(CCC(=O)NCC3CCCO3)nnc12 (stereo unspecified) | 0 | 10 | 19 | -1 | 2
COc1ccccc1N1CCN(CCCCNC(=O)c2ccc3ccccc3c2)CC1 | / | / | 75* | / | /
CC1CN(C(=O)CCC(=O)N2CCN(c3ccccn3)CC2)c2ccccc2O1 (stereo unspecified) | -7 | -3 | -22 | 0 | -3
Cc1cc(OCC(=O)OCC(=O)N2CCc3ccccc3C2)ccc1Cl | 36* | -2 | 24 | 0 | 1
COCC(C)NC(=O)CSc1nnc(-c2cccc(S(=O)(=O)N3CCCCC3)c2)o1 (stereo unspecified) | 3 | -4 | -12 | 2 | -2
Cn1c(SCc2ccc(F)cc2)nc2ccc(C(=O)NCc3ccc(F)cc3)cc21 | -8 | / | / | 1 | /
CCCN1C(=O)/C(=C\C=C2\N(CC)c3ccccc3C2(C)C)SC1=S | -9 | -1 | 1 | 22 | -8
O=Nc1c(O)c2ccccc2c2ccccc12 | / | 11 | / | / | 67*
COc1ccc(C2CC(c3cccs3)=NN2c2ccc(C=O)cc2)cc1 (stereo unspecified) | -7 | -5 | -3 | 31* | 3
COc1ccccc1N1CCN(CCCCN2C(=O)c3ccccc3C2=O)CC1 | / | -7 | / | / | -35
CCc1ccc(NC(=S)NC2CC3CCCC(C2)N3Cc2ccccc2)cc1 (stereo unspecified) | 8 | -2 | 40* | 0 | -21
Cc1ccc(C)n1-c1ccc(C(=O)NC2CCN(Cc3ccccc3)CC2)cc1 | -35 | -3 | 85* | 0 | -41
O=C(C1CCN(Cc2cccs2)CC1)N1CCN(Cc2ccc3c(c2)OCO3)CC1 | / | -1 | -3 | 1 | -16
Cc1ccc(C)c(C(=O)O/N=C(\N)c2ccc(Br)cc2)c1 | 12 | 12 | 0 | -1 | 57*
